Screens from PubChem BioAssay.
The full list was thinned out, with hits kept by preference.
DT40 TDP1 no CPT: qHTS for Inhibitors of human tyrosyl-DNA phosphodiesterase 1 (TDP1): qHTS in cells in absence of CPT. DT40 Tdp1-/- hTDP1 cells, no CPT, ATP luminescence, 48 h. Potency, µM (doses to about 46.2 µM), for inactives: at the highest dose activity change, negative = growth inhibition, most hits filed as inhibitors. 420,000 compounds, 15% hits; further: potency means the concentration at half of the fitted maximal effect; nearly all actives have a fitted effect of over 55% in size
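Growth kinetics read by CellTiter-Glo luminescence after ≥48 hr at 37 °C. Cells: DT40 Tdp1-/- stably carrying human TDP1, 400 per well, compound exposure in the absence of CPT (DMSO vehicle).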
HT1080-NT tox: qHTS for induction of synthetic lethality in tumor cells producing 2HG: qHTS for the HT-1080-NT fibrosarcoma cell line. HT-1080-NT fibrosarcoma viability, CellTiter-Glo ATP luminescence, 48 h. Potency, µM (series often up to 46.1 µM), for inactives: at the highest dose activity, negative = less viability, actives largely listed as cytotoxic. 360,000 compounds, 1.6% hits. AID 686970, 2013;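 further: NT is the 2HG producing partner of a matched IDH1 knockdown line; potency means the concentration at half of the fitted maximal effect; 0% = DMSO-treated cells and -100% = media-only wells without cells; nearly all actives have a fitted effect of over 55% in size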
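Luminescent CellTiter-Glo readout after 48 hours of compound exposure at 37 degrees C defined viability of HT-1080-NT cells. Activity was normalized to DMSO wells and cell-free media wells; concentration-response curves were fitted and assigned curve classes.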
ALOX12 inh: Primary qHTS assay for inhibitors of human arachidonate 12S-lipoxygenase (ALOX12): Round 2; Potency, µM (series often up to 108 µM), for inactives: at the highest dose activity change, negative = inhibition, most hits filed as inhibitors; Polyunsaturated fatty acid lipoxygenase ALOX12 (Homo sapiens), P18054; 580,000 compounds, 1.1% hits; purified 12hLO, xylenol orange hydroperoxide absorbance; further: potency means the concentration at half of the fitted maximal effect
Target sequence (P18054 whole entry, looked up): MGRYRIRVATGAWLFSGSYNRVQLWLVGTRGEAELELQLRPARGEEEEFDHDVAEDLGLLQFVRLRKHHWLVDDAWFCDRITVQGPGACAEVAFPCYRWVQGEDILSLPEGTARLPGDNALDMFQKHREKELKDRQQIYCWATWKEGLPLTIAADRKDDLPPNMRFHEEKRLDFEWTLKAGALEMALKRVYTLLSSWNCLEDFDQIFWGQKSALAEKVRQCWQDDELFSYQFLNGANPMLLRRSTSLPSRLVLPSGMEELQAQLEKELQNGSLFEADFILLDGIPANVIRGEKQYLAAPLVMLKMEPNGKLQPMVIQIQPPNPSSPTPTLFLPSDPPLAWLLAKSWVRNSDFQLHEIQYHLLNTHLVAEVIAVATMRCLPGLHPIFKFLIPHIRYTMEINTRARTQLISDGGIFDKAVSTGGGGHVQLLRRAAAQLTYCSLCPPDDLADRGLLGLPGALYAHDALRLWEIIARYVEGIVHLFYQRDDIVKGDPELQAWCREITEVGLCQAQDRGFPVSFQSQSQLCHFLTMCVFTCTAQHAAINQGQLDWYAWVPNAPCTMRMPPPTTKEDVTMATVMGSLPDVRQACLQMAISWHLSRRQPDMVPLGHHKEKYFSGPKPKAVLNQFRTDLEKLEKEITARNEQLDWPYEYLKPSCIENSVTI
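Purified human 12hLO at 150 nM in 25 mM Hepes, 0.01% Triton X-100, pH 7.0, preincubated 15 min at room temperature with compound. Reaction started with 40 uM arachidonic acid, 30 min at room temperature. Hydroperoxide measured by Fe-xylenol orange, 573/405 nm absorbance ratio.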
IL1B secr inh: qHTS for Inhibitors of Inflammasome Signaling: IL-1-beta AlphaLISA Primary Screen. THP-1 LPS/ATP IL-1B secretion, AlphaLISA, 16 h; hits give low values. activity change, % at 57.5 µM. 360,000 compounds, 4.7% hits. AID 743279, 2014; in the data active means activity change below about -50%; inconclusive means mostly about -30% to -49%
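Secreted IL-1B measured by AlphaLISA bead assay after 16 h compound exposure of THP-1 cells; compounds (final up to 57.5 uM) added 1 h before LPS (250 ng/mL) and ATP (1.25 mM) stimulation; lower signal means less secretion.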
TDP1 cell CPT: qHTS for Inhibitors of human tyrosyl-DNA phosphodiesterase 1 (TDP1): qHTS in cells in presence of CPT. Potency, µM (series often up to 46.2 µM), inactives show at the top dose activity change, negative = growth inhibition, actives largely listed as inhibitors. chicken DT40 Tdp1-/-;hTDP1 cells + 20 nM CPT, ATP luminescence, 48 h. 420,000 compounds, 12% hits; further: potency means the concentration at half of the fitted maximal effect; nearly all actives have a fitted effect of over 55% in size
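Chicken DT40 Tdp1-/- cells complemented with human TDP1, 400 cells/well, exposed to compounds plus 20 nM camptothecin for at least 48 h at 37 C; viability read as ATP content by CellTiter-Glo luminescence.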
HT1080 IDH1KD tx: qHTS for induction of synthetic lethality in tumor cells producing 2HG: qHTS for the HT-1080-IDH1KD cell line | Potency, µM (highest dose often 46.1 µM), for inactives: at the highest dose activity, negative = toxicity, usual class: cytotoxic | 360,000 compounds, 2% hits | AID 686971, 2013 | HT-1080 IDH1 knockdown viability, ATP luminescence, 48 h;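 further: potency means the concentration at half of the fitted maximal effect; 0% = DMSO wells and -100% = cell-free medium wells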
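Cytotoxicity counter-line: IDH1KD HT-1080, 48 h, CellTiter-Glo. Curves classed by r2, magnitude and activity.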
* marks the source's active call; other numbers are inactive results; i = inactive; ? = inconclusive; / = no result given; ! = not active in a repeat; [ ] = dose if it differs, or a comment. Unless noted, the call rests on the fitted dose curve; in most records, active means well fitted curve in the direction sought with a large enough effect; inconclusive means small, poorly fitted or top-dose-only effect, or another doubt; inactive means no such curve, though single readings can be large; an effect the other way counts as inactive or inconclusive. Unless noted, on the % scale 0 is the no-effect control and ±100 the full control effect.

SMILES	DT40 TDP1 no CPT	HT1080-NT tox	ALOX12 inh	IL1B secr inh	TDP1 cell CPT	HT1080 IDH1KD tx
CCn1nnnc1Sc1nc(C)nc2scc(-c3ccccc3)c12	8.9µM*	/	/	/	?	/
COc1cccc(C(=O)N2CC3CC(C2)[C@H]2CCCC(=O)N2C3)c1 (some centres undefined)	/	/	34%	/	/	/
CC(=O)Nc1ccc(NC(=O)C2(C)CC2(Cl)Cl)cc1Cl (centres undefined)	/	/	12%	/	/	/
O=C(Cn1nc(C(=O)O)c2ccccc2c1=O)NCc1ccco1	?	8%	-22%	6	26µM*	-1%
N#C/C(=C/c1cccn1-c1cccc(C(F)(F)F)c1)c1ccc([N+](=O)[O-])cc1	/	/	2%	/	/	/
O=Cc1cc(N=Nc2cccc(C(=O)O)c2)ccc1O	?	?	-14%	28	-22%	15µM*
CCNC(=S)/N=C(\N)Nc1nc(C)c2cc(C)ccc2n1	?	-4%	?	-91*	?	1%
CN(C)c1ccc(N2C(=O)CC(Sc3ccccc3C(=O)O)C2=O)cc1 (centres undefined)	?	6%	-16%	0	13µM*	8%
COc1ccc(C(c2c(NC(C)=O)sc3c2CCCC3)N2CCN(CCO)CC2)cc1OC (centres undefined)	-26%	-1%	-1%	-14	-18%	-1%
COc1ccccc1NC(=O)c1cc2c(N3CCSCC3)nc(C)cn2n1	/	/	-7%	/	/	/
CC(=O)Nc1cccc(NC(=O)c2cc(C(C)C)nc3ccccc23)c1	/	/	-17%	/	/	/
Clc1cccc(-c2nc3ccc(Cl)cn3c2Cc2ccsc2)c1	?	-14%	/	103	?	-10%
COc1ccccc1C1C2C(=O)N(c3ccccc3)C(=O)C2ON1c1ccccc1 (centres undefined)	-4%	-2%	-15%	-6	-5%	-7%
CCN(CC)S(=O)(=O)NCc1ccnc(OCc2ccccc2)c1	/	/	31%	/	/	/
CCNc1nc(NCC)nc(OCCOC(=O)c2ccccc2)n1	-12%	-2%	0%	8	-14%	1%
Cc1cc(=O)oc2c(C)c(OCC(=O)Nc3nc4ccccc4[nH]3)ccc12	/	/	24%	/	/	/
COc1ccc(C(CC(=O)Nc2cc(OC)cc(OC)c2)n2cccc2)cc1 (centres undefined)	?	-15%	3%	-17	?	-1%
CCN(CC)CCOC(c1ccccc1)c1ccc(C)cc1 (centres undefined)	?	-22%	-24%	?	?	-18%
CC(NCC(=O)NC1CCCCC1)c1cccc(C(F)(F)F)c1 (centres undefined)	/	/	41%	/	/	/
O=C(NC(=O)N1CCN(c2ccc([N+](=O)[O-])cn2)CC1)c1ccccc1F	9.2µM*	3%	3%	1	?	5%
COc1ccc(NC(=S)/N=C(\N)Nc2nc(C)c3ccc(C)cc3n2)cc1	?	-9%	?	0	18µM*	-8%
COc1ccc(OC)c(NC(=O)c2nc(SCc3ccccc3F)ncc2Cl)c1	14µM*!	/	-9%	/	10µM*!	/
Cc1cccc(C)c1Nc1sc(C(=O)c2ccccc2)c(N)c1S(=O)(=O)c1ccccc1	3.7µM*	/	-17%	/	4.6µM*	/
COC(=O)[C@]12CCCCC=C1N(Cc1cccc3ccccc13)C(=O)[C@H](CC(=O)NCc1cccc3ccccc13)C2	?	-14%	11%	-19	?	-16%
O=C(Nc1ccc(S(=O)(=O)N2CCOCC2)cc1)c1ccc([N+](=O)[O-])o1	2.6µM*	18µM*	-36%	-100*	1µM*	8.2µM*
SMILES	DT40 TDP1 no CPT	HT1080-NT tox	ALOX12 inh	IL1B secr inh	TDP1 cell CPT	HT1080 IDH1KD tx
Cn1nc(C2CCN(C(=O)CCC3CCCC3)CC2)c2c1CCOC2	/	/	-5%	/	/	/
COCCOC(=O)Cn1nnc2sc(-c3ccccc3)cc2c1=O	-14%	/	?	/	-24%	/
CCOC(=O)N1CCN(C(=O)Cn2nc(C)n3nc(-c4ccc(CC)cc4)cc3c2=O)CC1	21µM*	-1%	28%	13	16µM*	-2%
Cc1ccc(Cn2c(CN3CCN(c4cccc(Cl)c4)CC3)nc3c2c(=O)n(C)c(=O)n3C)cc1	?	/	1%	/	18µM*	/
CC(C)NC(=O)CSc1nc(C2CC2)nc2ccccc12	/	/	-25%	/	/	/
COC(=O)c1ccc2nc(-c3ccc(C)cc3)c(Cc3ccccc3OC)n2c1	?	-1%	?	48	?	16%
CCCn1nnc(NC(=O)c2ccc3ccccc3c2)n1	-15%	22%	10%	-17	?	24%
CCOc1ccc(Nc2nc(C)c(NC(=O)c3cccc(F)c3)c(Nc3ccc(OCC)cc3)n2)cc1	0.52µM*	/	?	/	0.65µM*	/
COc1ccc(S(=O)(=O)N2CCCC(Cn3c(C4CC4)nc4cccnc43)C2)cc1 (centres undefined)	/	/	21%	/	/	/
Cc1ccc(C)c(NC2=C(c3ccc(C(F)(F)F)cc3)C(=O)c3ccccc32)c1	5.8µM*	/	-18%	/	5.8µM*	/
O=C(NC(=S)Nc1ccc(Cl)cn1)C(c1ccccc1)c1ccccc1	23µM*	2%	0%	1	?	6%
C=CCn1c(NCCN(C)C)nc2c1c(=O)[nH]c(=O)n2C	/	/	-11%	/	/	/
CCC1=Nc2ccccc2N=C(NC(=O)c2ccc(OC)cc2)C1c1ccc(OC)c(OC)c1 (centres undefined)	/	/	0%	/	/	/
CCC(C)(C)c1ccc(OCC(O)CNCc2ccccc2)c(C(C)(C)CC)c1 (centres undefined)	/	/	45µM*	/	/	/
O=C1NC(c2ccc3c(c2)OCO3)Oc2ccccc21 (centres undefined)	-7%	4%	-12%	-17	-7%	-8%
CC(C)N(Cc1nccn1C)C(=O)c1ccc2oc(CCCc3ccccc3)nc2c1	23µM*	-7%	15%	0	18µM*	-7%
